# In PubChem BioAssay (EPA / NIEHS):
# Calls of active or inactive are those of the source. How the source made its calls: active means hit-call score of the fitted dose curve at least 0.9, where 1 is the maximum; inactive means score below 0.9.
# Assay: ATG_DR4_LXR_CIS: Attagene CIS-FACTORIAL HepG2 Assay for human Liver X Receptor (LXR), DR4 submotif (AID 2282929)
# Conditions: HepG2 Attagene DR4 cis-reporter, mRNA transcription; actives raise or lower the signal
# Method: ATG_CIS is a cell-based, multiplexed-readout assay that uses HepG2, a human liver cell line, with measurements taken at 24 hours after chemical dosing in a 24-well plate.ATG_DR4_LXR_CIS is one of 52 assay component(s) measured or calculated from the ATG_CIS assay. It is designed to make measurements of mRNA induction, a form of inducible reporter, as detected with fluorescence intensity signals by Reverse transcription polymerase chain reaction (RT-PCR) and Capillary electrophoresis technology.Data from the assay component ATG_DR4_LXR_CIS was analyzed into 1 assay endpoint. This assay endpoint, ATG_DR4_LXR_CIS, was analyzed with bidirectional fitting relative to DMSO as the negative control and baseline of activity. Using a type of inducible reporter, measures of mRNA for gain or loss-of-signal activity can be used to understand the reporter gene at the transcription factor-level as they relate to the gene NR1H2 and NR1H3. Furthermore, this assay endpoint can be referred to as a primary readout, because this assay has produced multiple assay endpoints where this one serves a reporter gene function. To generalize the intended target to other relatable targets, this assay endpoint is annotated to the nuclear receptor intended target family, where the subfamily is non-steroidal.
# Human liver HepG2 cells are transiently transfected with multiple reporter transcription units (MRTUs) in 6-well plates using FuGene 6 reagent (Roche; 3 ml FuGene/1 mg DNA). The MRTU constructs are regulated by a cis-regulating element (promoter). […] A major difference between the CIS and TRANS system is that in CIS activities of endogenous TFs are measured, whereas the TRANS assay evaluates changes in activities of exogenous, chimeric NR-Gal4 proteins. […] At the end of 24 hour incubation, total RNA was isolated using TriZol reagent (Invitrogen). The isolated RNA is then reverse-transcribed using oligo(dT) primer and Mo-MLV reverse transcriptase (Invitrogen) with DNAse I (Ambion) treatment for 30 min. The one-tenth of the produced cDNA was amplified by PCR using Taq DNA polymerase (Invitrogen) and two reporter sequence-specific primers. The PCR products were fluorescently labeled by primer extension with 6-arboxyfluorescein (6-FAM) 5'-labeled reporter sequence-specific primer (2 min at 95 C, 20 s at 68 C and 10 min at 72 C) and these products were digested with 5U of HpaI (New England Biolabs) for 2h at 37 C. The fragments were purified using Qiaquick PCR columns (Qiagen), analyzed on an ABI 3130xL genetic analyzer (Applied Biosystems) with peak positions identified by using a set of X-rhodamine (ROX)-labeled MapMarker1000 molecular weight standards (BioVentures). The raw capillary electrophoresis data was processed using Attagraph software (Attagene).
Compound,outcome,AC50
S=C(NC1CCCCC1)NC1CCCCC1,inactive,–
CCCCCCCCCCC=CC#N,–,100 µM (active)
C[C@]12C=CC(=O)C=C1CC[C@@H]1[C@@H]2[C@@H](O)C[C@@]2(C)[C@H]1CC[C@]2(O)C(=O)CO,inactive,–
OC1OCCOC1O (stereo not given),inactive,–
[Cl][In]([Cl])[Cl],inactive,–
CNC(=S)NN,inactive,–
CCc1ccc2c(c1)C(=O)c1ccccc1C2=O,inactive,–
O=[N+]([O-])c1ccc(CO)cc1,inactive,–
CCN(CC)c1ccc(C(=O)c2ccccc2C(=O)O)c(O)c1,inactive,–
O=C(c1ccccc1)C1CCC1,inactive,–
N#CCc1ccc(Cl)cc1Cl,inactive,–
O=CC1CC1,inactive,–
N[C@H]1C(O)O[C@H](CO)[C@H](O)[C@@H]1O (stereo not given in full),inactive,–
CCCCNc1ccc(NCCCC)c2c1C(=O)c1ccccc1C2=O,inactive,–
O=C(O)CC(C(=O)O)C(CC(=O)O)C(=O)O (stereo not given),inactive,–
O=C1CCC(=O)N1Cl,inactive,–
COc1ccc2nc(N)sc2c1,inactive,–
O=c1cc(-c2ccccc2)oc2ccccc12,inactive,–
CC(C)=CCC/C(C)=C\C#N,inactive,–
CC1=NC(C)OC1C (stereo not given),inactive,–

Compound,outcome,AC50
C=COCCCC,inactive,–
COC(=O)c1ccccc1OC,inactive,–
Cn1c([N+](=O)[O-])cnc1COC(N)=O,inactive,–
CC(C)CCCC(C)CC=O (stereo not given),inactive,–
CCCC(=O)OCc1ccccc1,inactive,–
NC(=O)c1ccccc1O,inactive,–
CCCCCCCC/C=C\CCCCCCCC(=O)OCCO,–,50 µM (active)
c1ccc(-c2ccccn2)nc1,inactive,–
[Cl][Nd]([Cl])[Cl],inactive,–
COc1ccc(C(Cl)=C(c2ccc(OC)cc2)c2ccc(OC)cc2)cc1,inactive,–
CC=C1CC2C=CC1C2 (stereo not given),–,26.5 µM (active)
CCC(C)(C)C1CCCCC1OC(C)=O (stereo not given),inactive,–
O=c1cc[nH]c(=S)[nH]1,inactive,–
O=Cc1ccc(CO)o1,inactive,–
CC1=NN(c2cc(S(=O)(=O)O)ccc2Cl)C(=O)C1N=Nc1ccccc1 (stereo not given),inactive,–
C=CC(C)(CCC=C(C)C)OC(=O)CC(C)C (stereo not given),–,133 µM (active)
O=C1CCCCCCCCCCCCCCCO1,–,63.2 µM (active)
Nc1nc2ccccc2[nH]1,inactive,–
c1cc(N(CC2CO2)CC2CO2)ccc1OCC1CO1 (stereo not given),–,6.98 µM (active)
O=C1Nc2ccccc2C1(c1ccc(O)cc1)c1ccc(O)cc1,–,36.7 µM (active)
